PubChem BioAssay
“And” between values parts separate entries of the source, which are not always exact repeats. Identical values can stand only once. Some structures have more than one record in an assay (separate samples or runs), and their calls can disagree. The source made the active and inactive calls.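 The calls were made as follows, unless noted: active = inhibition above 50%; inactive = the rest.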

Assay: antimalarial activity against Dd2 strain (AID 2302;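 active = growth inhibition above 50% at the single 2 µM test dose, taken to imply half-maximal potency below 2 µM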;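 also: 0% = DMSO untreated growth and 100% = chloroquine plus artemisinin killed control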)
Conditions: P. falciparum Dd2 in RBCs, LDH growth readout, 72 h; at 2 µM; stronger effect = higher value

SMILES	growth inhibition
O=C(/C=C/c1cccc2ccccc12)NC1CCC(CN2CCC(c3c[nH]c4ccccc34)CC2)CC1 (stereo not given)	66% (active) and 72% (active)
CN(c1cc(NC(=O)c2cccs2)ccn1)C1CCN(Cc2ccccc2)CC1	87% (active)
Oc1ccccc1CNCC(O)c1cc(C(F)(F)F)cc(C(F)(F)F)c1 (stereo not given)	100% (active)
Cn1cc(CN2CCC(CCOC(c3ccccc3)c3ccccc3)CC2)cn1	100% (active)
COc1ccc(-c2ccccc2)cc1NC(=S)NC1CCC(CN2CCC(c3c[nH]c4ccccc34)CC2)CC1 (stereo not given)	98% (active) and 95% (active)
C=CCOc1ccccc1CNCC(O)c1cccc(C(F)(F)F)c1 (stereo not given)	98% (active)
O=C(Nc1ccc(Oc2ccccc2)cc1)NC1CCC(CN2CCC(c3c[nH]c4ccccc34)CC2)CC1 (stereo not given)	97% (active)
CC[C@H]1CN2CC[C@@H]1C[C@H]2[C@H](O)c1cc(N2CCC(CO)CC2)nc2ccc(OC)cc12	99% (active)
O=[N+]([O-])c1ccc(Oc2c(Cl)cc(S(=O)(=O)N3CCC(CN4CCC(c5c[nH]c6ccccc56)CC4)CC3)cc2Cl)c(Cl)c1	83% (active)
OC(CNC1CCCCCCC1)c1ccc(Cl)c(Cl)c1 (stereo not given)	99% (active)
Cc1[nH]c2ccccc2c1C1=CCN(CCCCCC23CCCc4cccc(c42)NC3=O)CC1 (stereo not given)	91% (active)
CC[C@H]1CN2CC[C@H]1C[C@H]2C(O)c1cc(OC)nc2ccccc12 (stereo not given in full)	98% (active)
CCCc1c(C(=O)NC2CCC(CN3CCC(c4c[nH]c5ccccc45)CC3)CC2)cnn1-c1c(Cl)cc(Cl)cc1Cl (stereo not given)	49% (inactive)
C/C=C1/CN2CC[C@H]1C[C@H]2[C@H](O)c1ccnc2ccc(OC)cc12	45% (inactive)
O=C(/C=C/c1ccc(Cl)c(Cl)c1)NCCCCCN1C2CCC1CC(c1c[nH]c3ccccc13)C2 (stereo not given)	4% (inactive)
C1=C(c2c[nH]c3ccccc23)CCN(Cc2ccccc2)C1	80% (active)
CC[C@H]1CN2CC[C@H]1C[C@H]2[C@H](O)c1cc(-c2ccc(F)cc2)nc2ccc(OC)cc12	98% (active)
Cc1[nH]c2ccccc2c1C1=CCN(CCN2CCCc3c(Br)cccc3C2=O)CC1	90% (active)
CN1CCC(N(C)c2nccc(N3CCN(Cc4cncn4Cc4ccccc4)CC3)n2)CC1	100% (active)
CCCCCCCc1cc(O)c2c3c(c(=O)oc2c1)CN(C)CC3	100% (active)
O=C(/C=C/c1cccs1)NC1CCC(CN2CCC(c3c[nH]c4ccccc34)CC2)CC1 (stereo not given)	29% (inactive)
CN(C)CCCn1cc(C(=O)OC2C[C@H]3CC[C@@H](C2)N3C)c2cc(-c3ccccc3)ccc21 (stereo not given in full)	96% (active)
O=C(c1cc(C(F)(F)F)cc(C(F)(F)F)c1)N1CC[C@H](CCN2CCC3(CC2)C(=O)NCN3c2ccccc2)C[C@H]1Cc1ccc(Cl)c(Cl)c1	77% (active)
Cc1cc(O)cc2c(C3CCN(CC4CCC(NC(=O)/C=C/c5ccccc5Cl)CC4)CC3)c[nH]c12 (stereo not given)	84% (active)
CC[C@H]1CN2CC[C@H]1C[C@H]2[C@H](O)c1ccnc2ccc(C#N)cc12	55% (active)

Assay: HepG2 cytotoxicity, primary screen, cytotoxicity control for P. falciparum antimalarial project, cell-based, ATP luminescence (AID 2303);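 also: 0% = DMSO wells and 100% = digitonin-killed cells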
Conditions: HepG2 viability, 24-48 h, at 10 µM, stronger effect = higher value

SMILES	inhibition
COCCNCc1ccc(-c2ccc(CN(C(=O)Nc3ccccc3)C3CCN(Cc4ccccc4)CC3)cc2)cc1	16% (inactive)
Cc1csc(-c2ccc3[nH]cc(C4=CCN(C)CC4)c3c2)n1	10% (inactive)
CCCCn1c(C)c(C(=O)OCC)c2cc(OC(C)=O)c(Br)cc21	-8% (inactive)
Cc1csc(NC2=NCCN2)n1	10% (inactive)
O=[N+]([O-])c1ccc(Oc2c(Cl)cc(S(=O)(=O)NC3CCC(CN4CCC(c5c[nH]c6ccccc56)CC4)CC3)cc2Cl)c(Cl)c1 (stereo not given)	30% (inactive)
CN1CC=C(c2c[nH]c3ccc(OCc4ccccc4)cc23)CC1	-2% (inactive)
COc1ccc(CC(C)NCC(O)c2ccc(Cl)c(Cl)c2)cc1 (stereo not given)	0% (inactive)
COC(=O)c1ccc(CC(C)NCC(O)c2ccccc2Cl)cc1 (stereo not given)	1% (inactive)
Cc1cc(C(=O)NC2CCN(CC3(c4ccc(Cl)cc4)CCC3)CC2)on1	5% (inactive)
O=C(/C=C/c1cc(F)cc(C(F)(F)F)c1)N1CCC(CN2CCC(c3c[nH]c4ccccc34)CC2)CC1	32% (inactive)
CS(=O)(=O)Nc1ccc2[nH]cc(C3CCN(CC4CCC(NC(=O)/C=C/c5ccc(Cl)c(Cl)c5)CC4)CC3)c2c1 (stereo not given)	22% (inactive)
c1ccc2c(NCCCCCCCCCNc3c4ccccc4nc4ccccc34)c3ccccc3nc2c1	99% (active)
CC(Cc1ccc(Oc2ccccc2)cc1)NCC(O)c1cccc(C(F)(F)F)c1 (stereo not given)	16% (inactive)
COC(=O)/C=C/c1ccc(C[C@@H](C)NC[C@H](O)c2cccc(C(F)(F)F)c2)cc1	41% (inactive)
CC[C@H]1CN2CC[C@H]1C[C@H]2[C@H](O)c1cc(-c2ccccc2C)nc2ccc(OC)cc12	16% (inactive)
O=C(/C=C/c1cccc2ccccc12)NC1CCC(CN2CCC(c3c[nH]c4ccccc34)CC2)CC1 (stereo not given)	45% (inactive) and 53% (active)
CN(c1cc(NC(=O)c2cccs2)ccn1)C1CCN(Cc2ccccc2)CC1	-2% (inactive)
Oc1ccccc1CNCC(O)c1cc(C(F)(F)F)cc(C(F)(F)F)c1 (stereo not given)	15% (inactive)
Cn1cc(CN2CCC(CCOC(c3ccccc3)c3ccccc3)CC2)cn1	27% (inactive)
COc1ccc(-c2ccccc2)cc1NC(=S)NC1CCC(CN2CCC(c3c[nH]c4ccccc34)CC2)CC1 (stereo not given)	51% (active) and 27% (inactive)

SMILES	inhibition
C=CCOc1ccccc1CNCC(O)c1cccc(C(F)(F)F)c1 (stereo not given)	10% (inactive)
O=C(Nc1ccc(Oc2ccccc2)cc1)NC1CCC(CN2CCC(c3c[nH]c4ccccc34)CC2)CC1 (stereo not given)	55% (active)
CC[C@H]1CN2CC[C@@H]1C[C@H]2[C@H](O)c1cc(N2CCC(CO)CC2)nc2ccc(OC)cc12	4% (inactive)
O=[N+]([O-])c1ccc(Oc2c(Cl)cc(S(=O)(=O)N3CCC(CN4CCC(c5c[nH]c6ccccc56)CC4)CC3)cc2Cl)c(Cl)c1	43% (inactive)
OC(CNC1CCCCCCC1)c1ccc(Cl)c(Cl)c1 (stereo not given)	17% (inactive)
Cc1[nH]c2ccccc2c1C1=CCN(CCCCCC23CCCc4cccc(c42)NC3=O)CC1 (stereo not given)	11% (inactive)
CC[C@H]1CN2CC[C@H]1C[C@H]2C(O)c1cc(OC)nc2ccccc12 (stereo not given in full)	-2% (inactive)
CCCc1c(C(=O)NC2CCC(CN3CCC(c4c[nH]c5ccccc45)CC3)CC2)cnn1-c1c(Cl)cc(Cl)cc1Cl (stereo not given)	41% (inactive)
C/C=C1/CN2CC[C@H]1C[C@H]2[C@H](O)c1ccnc2ccc(OC)cc12	-16% (inactive)
O=C(/C=C/c1ccc(Cl)c(Cl)c1)NCCCCCN1C2CCC1CC(c1c[nH]c3ccccc13)C2 (stereo not given)	54% (active)
C1=C(c2c[nH]c3ccccc23)CCN(Cc2ccccc2)C1	22% (inactive)
CC[C@H]1CN2CC[C@H]1C[C@H]2[C@H](O)c1cc(-c2ccc(F)cc2)nc2ccc(OC)cc12	34% (inactive)
Cc1[nH]c2ccccc2c1C1=CCN(CCN2CCCc3c(Br)cccc3C2=O)CC1	10% (inactive)
CN1CCC(N(C)c2nccc(N3CCN(Cc4cncn4Cc4ccccc4)CC3)n2)CC1	15% (inactive)
CCCCCCCc1cc(O)c2c3c(c(=O)oc2c1)CN(C)CC3	-5% (inactive)
O=C(/C=C/c1cccs1)NC1CCC(CN2CCC(c3c[nH]c4ccccc34)CC2)CC1 (stereo not given)	33% (inactive)
CN(C)CCCn1cc(C(=O)OC2C[C@H]3CC[C@@H](C2)N3C)c2cc(-c3ccccc3)ccc21 (stereo not given in full)	97% (active)
O=C(c1cc(C(F)(F)F)cc(C(F)(F)F)c1)N1CC[C@H](CCN2CCC3(CC2)C(=O)NCN3c2ccccc2)C[C@H]1Cc1ccc(Cl)c(Cl)c1	19% (inactive)
Cc1cc(O)cc2c(C3CCN(CC4CCC(NC(=O)/C=C/c5ccccc5Cl)CC4)CC3)c[nH]c12 (stereo not given)	21% (inactive)
CC[C@H]1CN2CC[C@H]1C[C@H]2[C@H](O)c1ccnc2ccc(C#N)cc12	0% (inactive)
